From PubChem BioAssay AID1159580 (chemical genetic matrix, 2015)
Out of some 5,500 compounds screened, about 2,000 (36%) were called active. Not shown: some 18% with an inconclusive outcome. No stated cut-off is given here; in the data, active means normalized growth mostly below about 0.91 (no sharp cut-off); inconclusive means no clear call, values can overlap the other calls; inactive means mostly above about 0.92. Some of the results follow.

Assay: chemical genetic growth profiling, strain panel (AID 1159580);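 further: tested at 20 µM; growth read once vehicle control cultures reached saturation at 30 °C; 1 = growth at the plate median or of vehicle wells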
Details: S. cerevisiae deletion strains, growth OD

Measured: normalized growth

CNC(=O)O/N=C\C(C)(C)SC
inactive: locus YAL013W, strain DEP1, stronger effect = lower value 1.01 | locus YAL021C, strain ccr4, stronger effect = lower value 0.997 | locus YAL026C, strain drs2, stronger effect = lower value 1 | locus YAL030W, strain snc1, stronger effect = lower value 1 | locus YBL061C, strain skt5, stronger effect = lower value 1.01 | locus YBR009C, strain hhf1, stronger effect = lower value 0.988 | locus YBR021W, strain FUR4, stronger effect = lower value 1.03 | locus YBR023C, strain chs3, stronger effect = lower value 1 | locus YBR171W, strain sec66, stronger effect = lower value 1.01 | locus YBR229C, strain ROT2, stronger effect = lower value 0.996 | locus YBR231C, strain swc5, stronger effect = lower value 0.998 | locus YBR279W, strain paf1, stronger effect = lower value 1.01 | locus YCL011C, strain gbp2, stronger effect = lower value 1.01 | locus YCL016C, strain dcc1, stronger effect = lower value 1.01 | locus YCL029C, strain bik1, stronger effect = lower value 0.987 | locus YCL061C, strain MRC1, stronger effect = lower value 1.01 | locus YCL069W, strain vba3, stronger effect = lower value 1.01 | locus YCR088W, strain abp1, stronger effect = lower value 1 | locus YDL005C, strain med2, stronger effect = lower value 1 | locus YDL035C, strain GPR1, stronger effect = lower value 1.02 | locus YDL040C, strain nat1, stronger effect = lower value 0.99 | locus YDL074C, strain BRE1, stronger effect = lower value 1.08 | locus YDL101C, strain DUN1, stronger effect = lower value 1.01 | locus YDL134C, strain PPH21, stronger effect = lower value 1.01 | locus YDL185W, strain tfp1, stronger effect = lower value 0.99 | locus YDL192W, strain arf1, stronger effect = lower value 0.994 | locus YDR001C, strain nth1, stronger effect = lower value 1.01 | locus YDR069C, strain doa4, stronger effect = lower value 0.999 | locus YDR101C, strain arx1, stronger effect = lower value 0.986 | locus YDR137W, strain rgp1, stronger effect = lower value 1.02 | locus YDR150W, strain NUM1, stronger effect = lower value 1.01 | locus YDR159W, strain sac3, stronger effect = lower value 0.965 | locus YDR162C, strain NBP2, stronger effect = lower value 1.01 | locus YDR195W, strain ref2 0.964 | locus YDR297W, strain sur2, stronger effect = lower value 0.999 | locus YDR318W, strain mcm21, stronger effect = lower value 0.993 | locus YDR334W, strain swr1, stronger effect = lower value 1.01 | locus YDR335W, strain msn5, stronger effect = lower value 1.01 | locus YDR388W, stronger effect = lower value 0.985 | locus YDR392W, strain spt3, stronger effect = lower value 0.886 | locus YDR502C, strain sam2, stronger effect = lower value 1 | locus YEL003W, strain gim4, stronger effect = lower value 1.01 | locus YEL037C, strain rad23, stronger effect = lower value 1.01 | locus YEL061C, strain CIN8 (second series), stronger effect = lower value 1.01 | locus YEL061C, strain CIN8, stronger effect = lower value 1 | locus YER015W, strain faa2, stronger effect = lower value 1.02 | locus YER016W, strain bim1, stronger effect = lower value 1.01 | locus YER110C, stronger effect = lower value 0.983 | locus YER111C, strain swi4, stronger effect = lower value 1.02 | locus YER155C, strain BEM2 (second series), stronger effect = lower value 0.995 | locus YER155C, strain BEM2, stronger effect = lower value 0.998 | locus YER167W, strain BCK2, stronger effect = lower value 1.02 | locus YFR010W, strain ubp6, stronger effect = lower value 0.998 | locus YGL078C, strain dbp3, stronger effect = lower value 0.986 | locus YGL086W, strain mad1, stronger effect = lower value 0.987 | locus YGL167C, strain pmr1, stronger effect = lower value 0.995 | locus YGL173C, strain kem1, stronger effect = lower value 0.997 | locus YGL227W, strain vid30, stronger effect = lower value 1.01 | locus YGL240W, strain doc1, stronger effect = lower value 0.972 | locus YGL248W, strain PDE1, stronger effect = lower value 1.01 | locus YGL253W, strain hxk2, stronger effect = lower value 0.997 | locus YGR078C, strain PAC10, stronger effect = lower value 1.01 | locus YGR135W, strain pre9, stronger effect = lower value 1 | locus YGR229C, strain SMI1, stronger effect = lower value 1.03 | locus YGR252W, strain gcn5, stronger effect = lower value 0.98 | locus YHR013C, strain ard1, stronger effect = lower value 0.971 | locus YHR027C, strain rpn1, stronger effect = lower value 1 | locus YHR030C, strain SLT2, stronger effect = lower value 0.984 | locus YHR079C, strain IRE1 (second series), stronger effect = lower value 0.988 | locus YHR094C, strain hxt1, stronger effect = lower value 0.983 | locus YHR129C, strain ARP1, stronger effect = lower value 1.02 | locus YHR142W, strain chs7, stronger effect = lower value 1 | locus YHR200W, strain rpn10, stronger effect = lower value 0.98 | locus YIL066C, strain RNR3, stronger effect = lower value 1.03 | locus YIL073C, strain SPO22, stronger effect = lower value 0.995 | locus YIL125W, strain kgd1, stronger effect = lower value 0.997 | locus YIR030C, strain dcg1, stronger effect = lower value 0.992 | locus YJL092W, strain hpr5, stronger effect = lower value 1.01 | locus YJL095W, strain BCK1 (second series), stronger effect = lower value 1 | locus YJL095W, strain BCK1, stronger effect = lower value 1.03 | locus YJL115W, strain asf1, stronger effect = lower value 1.02 | locus YJL129C, strain trk1, stronger effect = lower value 1.01 | locus YJL134W, strain LCB3, stronger effect = lower value 1 | locus YJL154C, strain vps35, stronger effect = lower value 1.02 | locus YJL164C, strain tpk1, stronger effect = lower value 1.01 | locus YJL166W, strain qcr8, stronger effect = lower value 1 | locus YJL168C, strain set2, stronger effect = lower value 0.98 | locus YJL187C, strain SWE1 (second series), stronger effect = lower value 1.01 | locus YJL187C, strain SWE1, stronger effect = lower value 0.998
